Reference: the supplement of paper PMC10849652
About 8,800 targets were measured; listed, in parts, are those with a hit and a random draw of the rest. About 0.5% of all pairs of compound and target were hits. A number with no mark means an inactive call.

Assays:
Test in all cases: log2 fold change, soluble protein after heating vs DMSO (PISA); higher = thermal stabilisation; K562 lysate, 10 uM; active = over 0.2 and 3.5 SD of the protein, either way, in both replicates (recomputed)
vemurafenib = compound: CCCS(=O)(=O)Nc1ccc(F)c(C(=O)c2c[nH]c3ncc(-c4ccc(Cl)cc4)cc23)c1F [vemurafenib]
Summary of the method: (§1)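 Soluble protein was defined as the supernatant remaining after 21,000xg for 90 min, following pooling of heated aliquots and adjustment to 0.5% NP-40 at 4°C. Before that, crude K562 extract at 1 mg/mL protein in PBS pH 7.4 with 1 mM MgCl2 was treated with 10 μM compound for 30 min and heated for 3 min across 48°C-58°C. Quantification used TMTpro 16plex LC-MS/MS with channel sums equalised, and values are log-two fold changes in thermal stability relative to solvent controls from duplicates.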

[1] = compound: CCCS(=O)(=O)Nc1ccc(F)c(C(=O)c2c[nH]c3ncc(Cl)cc23)c1F
Summary of the method: as §1

barasertib = compound: CCN(CCCOc1ccc2c(Nc3cc(CC(=O)Nc4cccc(F)c4)[nH]n3)ncnc2c1)CCOP(=O)(O)O [barasertib]
Summary of the method: as §1

[2] = compound: CC[C@@H]1C(=O)N(C)c2cnc(Nc3ccc(C(=O)NC4CCN(C)CC4)cc3OC)nc2N1C1CCCC1
Summary of the method: as §1

volasertib = compound: CC[C@@H]1C(=O)N(C)c2cnc(Nc3ccc(C(=O)N[C@H]4CC[C@H](N5CCN(CC6CC6)CC5)CC4)cc3OC)nc2N1C(C)C [volasertib]
Summary of the method: as §1

[3] = compound: CCn1c(C(=O)N(C2CC2)C2CC2)cc2c3c(ncn3C)c(Nc3cc(C)n(C)n3)nc21
Summary of the method: as §1

[4] = compound: CCn1cc(-c2ccnc3[nH]c(-c4cccc(CN(C)C)c4)cc23)c(-c2ccc(NC(=O)N(C)C)cc2)n1
Summary of the method: as §1

[5] = compound: CN1CCC(CNc2ccc3ncc(-c4cccc(OC(F)(F)F)c4)n3n2)CC1
Summary of the method: as §1

saracatinib = compound: CN1CCN(CCOc2cc(OC3CCOCC3)c3c(Nc4c(Cl)ccc5c4OCO5)ncnc3c2)CC1 [saracatinib]
Summary of the method: as §1

sotrastaurin = compound: CN1CCN(c2nc(C3=C(c4c[nH]c5ccccc45)C(=O)NC3=O)c3ccccc3n2)CC1 [sotrastaurin]
Summary of the method: as §1

UniProt Q05823, sequence (Q05823 whole entry, looked up): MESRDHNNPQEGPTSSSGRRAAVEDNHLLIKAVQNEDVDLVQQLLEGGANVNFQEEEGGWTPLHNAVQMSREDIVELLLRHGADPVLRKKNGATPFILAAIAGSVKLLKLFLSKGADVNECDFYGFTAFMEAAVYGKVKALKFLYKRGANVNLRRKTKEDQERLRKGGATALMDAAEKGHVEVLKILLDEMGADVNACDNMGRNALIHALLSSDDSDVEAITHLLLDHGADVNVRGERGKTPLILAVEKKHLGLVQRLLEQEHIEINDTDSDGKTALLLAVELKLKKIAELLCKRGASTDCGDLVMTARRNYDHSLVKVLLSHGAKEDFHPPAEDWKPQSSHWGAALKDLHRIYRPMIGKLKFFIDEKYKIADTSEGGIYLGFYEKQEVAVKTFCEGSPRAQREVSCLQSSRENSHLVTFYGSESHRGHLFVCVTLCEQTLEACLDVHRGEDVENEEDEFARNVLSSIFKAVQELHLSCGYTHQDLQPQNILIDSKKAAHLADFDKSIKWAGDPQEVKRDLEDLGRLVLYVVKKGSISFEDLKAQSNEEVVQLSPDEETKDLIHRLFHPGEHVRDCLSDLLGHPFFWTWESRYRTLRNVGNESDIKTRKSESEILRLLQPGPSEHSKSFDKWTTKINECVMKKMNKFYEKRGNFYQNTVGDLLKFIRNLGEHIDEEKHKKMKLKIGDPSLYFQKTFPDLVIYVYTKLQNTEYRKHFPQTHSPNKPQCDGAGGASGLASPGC
UniProt Q15283, sequence (Q15283 whole entry, looked up): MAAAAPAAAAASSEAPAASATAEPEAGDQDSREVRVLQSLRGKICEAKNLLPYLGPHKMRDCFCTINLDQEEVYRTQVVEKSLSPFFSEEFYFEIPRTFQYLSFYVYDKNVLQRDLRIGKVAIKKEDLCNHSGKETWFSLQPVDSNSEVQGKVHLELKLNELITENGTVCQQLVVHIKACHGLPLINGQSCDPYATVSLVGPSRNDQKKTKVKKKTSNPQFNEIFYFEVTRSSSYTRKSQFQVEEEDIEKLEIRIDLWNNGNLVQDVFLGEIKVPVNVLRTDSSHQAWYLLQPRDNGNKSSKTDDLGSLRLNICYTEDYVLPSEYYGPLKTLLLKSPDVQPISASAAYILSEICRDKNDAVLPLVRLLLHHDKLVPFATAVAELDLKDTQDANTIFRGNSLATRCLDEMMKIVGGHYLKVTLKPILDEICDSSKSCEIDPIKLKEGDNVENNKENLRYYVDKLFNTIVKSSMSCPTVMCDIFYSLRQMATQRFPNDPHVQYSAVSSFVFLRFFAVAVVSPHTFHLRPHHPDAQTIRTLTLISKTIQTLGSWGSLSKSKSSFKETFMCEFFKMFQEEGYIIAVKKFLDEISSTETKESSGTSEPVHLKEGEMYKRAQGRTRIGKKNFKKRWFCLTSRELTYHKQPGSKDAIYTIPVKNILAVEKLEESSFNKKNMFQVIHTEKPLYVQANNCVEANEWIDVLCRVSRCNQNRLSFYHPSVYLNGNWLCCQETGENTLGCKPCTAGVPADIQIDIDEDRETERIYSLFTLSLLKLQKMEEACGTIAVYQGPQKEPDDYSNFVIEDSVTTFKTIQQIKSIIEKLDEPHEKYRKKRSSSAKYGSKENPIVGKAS
UniProt Q16576, sequence (Q16576 whole entry, looked up): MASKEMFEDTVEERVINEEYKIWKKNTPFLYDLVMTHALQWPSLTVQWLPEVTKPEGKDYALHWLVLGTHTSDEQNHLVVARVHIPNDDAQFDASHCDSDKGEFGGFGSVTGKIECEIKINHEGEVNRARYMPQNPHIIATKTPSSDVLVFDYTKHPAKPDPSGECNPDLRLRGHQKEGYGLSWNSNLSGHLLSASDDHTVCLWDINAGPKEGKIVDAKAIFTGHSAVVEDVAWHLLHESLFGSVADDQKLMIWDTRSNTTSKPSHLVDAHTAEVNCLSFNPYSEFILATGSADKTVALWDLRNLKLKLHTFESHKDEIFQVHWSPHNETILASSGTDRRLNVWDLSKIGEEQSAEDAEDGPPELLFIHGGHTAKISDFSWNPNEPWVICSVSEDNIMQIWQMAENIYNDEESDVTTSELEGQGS
UniProt P18754, sequence (P18754 whole entry, looked up): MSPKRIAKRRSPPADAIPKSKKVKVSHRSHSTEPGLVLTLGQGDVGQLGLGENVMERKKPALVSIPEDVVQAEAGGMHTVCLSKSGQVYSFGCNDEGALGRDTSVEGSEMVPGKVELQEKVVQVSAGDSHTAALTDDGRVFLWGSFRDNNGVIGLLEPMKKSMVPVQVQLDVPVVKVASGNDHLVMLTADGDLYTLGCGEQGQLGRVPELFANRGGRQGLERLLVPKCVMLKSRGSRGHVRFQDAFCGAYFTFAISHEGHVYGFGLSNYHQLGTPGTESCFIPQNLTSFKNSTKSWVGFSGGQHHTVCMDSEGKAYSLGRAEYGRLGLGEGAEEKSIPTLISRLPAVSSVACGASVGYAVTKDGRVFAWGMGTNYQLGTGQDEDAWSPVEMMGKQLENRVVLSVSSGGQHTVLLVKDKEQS
UniProt O14730, sequence (O14730 whole entry, looked up): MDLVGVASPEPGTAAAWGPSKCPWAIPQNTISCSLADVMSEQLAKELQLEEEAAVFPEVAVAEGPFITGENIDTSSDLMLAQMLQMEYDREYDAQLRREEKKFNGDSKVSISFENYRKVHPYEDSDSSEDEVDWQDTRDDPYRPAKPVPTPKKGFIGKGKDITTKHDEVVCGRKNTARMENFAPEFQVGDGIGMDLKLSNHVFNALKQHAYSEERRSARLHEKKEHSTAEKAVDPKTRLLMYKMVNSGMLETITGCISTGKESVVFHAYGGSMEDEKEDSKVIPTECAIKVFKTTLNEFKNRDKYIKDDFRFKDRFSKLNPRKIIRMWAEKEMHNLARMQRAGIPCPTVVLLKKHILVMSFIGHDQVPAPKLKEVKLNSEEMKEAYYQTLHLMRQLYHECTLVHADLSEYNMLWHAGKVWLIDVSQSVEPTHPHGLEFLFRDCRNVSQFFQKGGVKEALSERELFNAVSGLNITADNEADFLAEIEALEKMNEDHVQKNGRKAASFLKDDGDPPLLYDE
UniProt O75446, sequence (O75446 whole entry, looked up): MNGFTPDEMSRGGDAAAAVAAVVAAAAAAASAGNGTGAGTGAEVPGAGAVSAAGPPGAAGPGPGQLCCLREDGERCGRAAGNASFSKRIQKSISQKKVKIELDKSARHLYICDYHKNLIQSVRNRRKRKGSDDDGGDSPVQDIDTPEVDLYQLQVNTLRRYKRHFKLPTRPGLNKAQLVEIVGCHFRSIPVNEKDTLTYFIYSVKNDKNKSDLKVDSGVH
UniProt P28702, sequence (P28702 whole entry, looked up): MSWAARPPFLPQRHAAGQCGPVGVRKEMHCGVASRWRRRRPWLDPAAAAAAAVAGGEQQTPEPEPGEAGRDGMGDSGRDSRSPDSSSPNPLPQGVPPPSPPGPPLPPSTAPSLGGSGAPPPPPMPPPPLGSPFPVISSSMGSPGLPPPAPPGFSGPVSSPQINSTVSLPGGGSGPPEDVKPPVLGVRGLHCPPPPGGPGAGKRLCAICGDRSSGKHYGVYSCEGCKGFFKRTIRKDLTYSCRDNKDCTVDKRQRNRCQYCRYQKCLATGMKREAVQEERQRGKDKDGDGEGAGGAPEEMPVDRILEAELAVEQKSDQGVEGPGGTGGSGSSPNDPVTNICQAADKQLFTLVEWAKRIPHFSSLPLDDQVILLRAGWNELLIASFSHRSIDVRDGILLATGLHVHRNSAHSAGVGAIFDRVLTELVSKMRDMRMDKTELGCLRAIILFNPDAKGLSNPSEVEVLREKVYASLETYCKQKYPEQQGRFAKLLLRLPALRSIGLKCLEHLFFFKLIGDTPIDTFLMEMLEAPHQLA
UniProt Q9BWF3, sequence (Q9BWF3 whole entry, looked up): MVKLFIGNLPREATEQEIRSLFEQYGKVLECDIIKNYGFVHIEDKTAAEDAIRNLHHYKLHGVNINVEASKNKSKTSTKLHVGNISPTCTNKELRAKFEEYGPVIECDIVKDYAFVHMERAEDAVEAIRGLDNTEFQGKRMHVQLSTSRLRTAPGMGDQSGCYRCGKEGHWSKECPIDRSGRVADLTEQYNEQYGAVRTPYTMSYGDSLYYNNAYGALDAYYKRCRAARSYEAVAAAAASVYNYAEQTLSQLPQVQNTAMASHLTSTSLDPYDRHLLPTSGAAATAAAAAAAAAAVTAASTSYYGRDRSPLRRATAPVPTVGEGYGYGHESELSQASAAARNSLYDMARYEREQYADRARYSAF
UniProt P23443, sequence (P23443 whole entry, looked up): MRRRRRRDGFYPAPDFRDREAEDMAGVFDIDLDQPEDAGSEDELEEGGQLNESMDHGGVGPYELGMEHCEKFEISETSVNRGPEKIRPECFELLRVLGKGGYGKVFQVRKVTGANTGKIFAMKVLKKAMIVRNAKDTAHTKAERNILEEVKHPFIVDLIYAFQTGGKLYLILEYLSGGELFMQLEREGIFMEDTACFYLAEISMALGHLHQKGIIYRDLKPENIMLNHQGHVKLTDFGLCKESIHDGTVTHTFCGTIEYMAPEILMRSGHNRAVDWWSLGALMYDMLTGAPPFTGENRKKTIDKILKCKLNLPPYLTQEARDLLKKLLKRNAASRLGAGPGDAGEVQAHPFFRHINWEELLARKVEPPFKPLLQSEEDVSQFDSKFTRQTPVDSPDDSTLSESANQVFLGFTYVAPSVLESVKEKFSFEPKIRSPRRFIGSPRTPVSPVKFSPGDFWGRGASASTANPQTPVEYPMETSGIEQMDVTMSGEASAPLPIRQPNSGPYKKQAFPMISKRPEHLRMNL
UniProt O00767, sequence (O00767 whole entry, looked up): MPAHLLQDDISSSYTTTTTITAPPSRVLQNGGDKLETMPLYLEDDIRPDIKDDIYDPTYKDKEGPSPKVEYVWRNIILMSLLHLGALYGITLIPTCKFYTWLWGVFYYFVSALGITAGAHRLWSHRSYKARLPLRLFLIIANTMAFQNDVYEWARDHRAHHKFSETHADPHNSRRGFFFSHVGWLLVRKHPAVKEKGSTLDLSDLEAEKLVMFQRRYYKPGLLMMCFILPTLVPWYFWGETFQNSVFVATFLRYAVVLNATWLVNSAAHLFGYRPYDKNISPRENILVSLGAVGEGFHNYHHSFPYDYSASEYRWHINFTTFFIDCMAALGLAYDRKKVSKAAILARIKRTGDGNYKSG

Target | log2 fold change (vemurafenib) | log2 fold change [1] | log2 fold change (barasertib) | log2 fold change [2] | log2 fold change (volasertib) | log2 fold change [3] | log2 fold change [4] | log2 fold change [5] | log2 fold change (saracatinib) | log2 fold change (sotrastaurin)
RAP1B (UniProt P61224) | 0.006 | 0.008 | 0.054 | 0.061 | 0.018 | -0.037 | 0.372 (active) | -0.035 | 0.002 | 0.005
RBM22 (UniProt Q9NW64) | -0.014 | -0.007 | 0.022 | 0.078 | -0.004 | -0.004 | 0.058 | 0.025 | 0.01 | -0.08
RBM42 (UniProt Q9BTD8) | -0.029 | 0.027 | -0.037 | 0.076 | -0.014 | -0.006 | 0.004 | -0.002 | 0.039 | -0.009
RAPGEF2, A0A2R8YGD3 | 0 | 0.013 | 0.144 | 0.093 | -0.015 | -0.029 | 0.325 | 0.05 | 0.01 | -0.003
RIC1 (UniProt Q4ADV7) | -0.055 | 0.021 | -0.013 | 0.029 | 0.009 | 0.017 | -0.29 | 0.004 | -0.012 | -0.008
RIOK3 (UniProt O14730) | 0.021 | -0.004 | 0.004 | -0.098 | -0.041 | -0.032 | -0.052 | -0.024 | -0.03 | 0.013
RCC1 isoform 2 (UniProt P18754) | 0.049 | 0.018 | -0.008 | -0.114 | -0.066 | 0.027 | -0.105 | -0.046 | -0.021 | 0.001
RELN (UniProt P78509) | 0.043 | -0.098 | 0.004 | 0.024 | -0.019 | 0.021 | -0.024 | 0.152 | 0.035 | 0.02
RPS6KB1 (UniProt P23443) | -0.052 | -0.001 | 0.068 | -0.109 | -0.041 | 0.078 | -0.155 | 0.185 | -0.022 | 0.074
S100A11 (UniProt P31949) | 0.005 | -0.015 | 0.008 | 0.037 | 0.098 | 0.004 | -0.008 | -0.052 | 0.023 | -0.036
RNASEL (UniProt Q05823) | -0.004 | 0.053 | 0.077 | -0.017 | -0.103 | 0.012 | -0.006 | -0.025 | -0.011 | 0.024
SEC61G (UniProt P60059) | 0.015 | -0.079 | 0.175 | 0.159 | 0.033 | -0.067 | -0.118 | 0.405 | -0.276 | -0.184
RIPK1 (UniProt Q13546) | -0.053 | 0.027 | 0.01 | -0.026 | -0.066 | 0.027 | -0.019 | -0.013 | 0.016 | -0.045
RETSAT (UniProt Q6NUM9) | 0.115 | 0.039 | 0.076 | 0 | -0.087 | -0.297 | -0.318 | 0.116 | 0.108 | -0.119
SCD (UniProt O00767) | -0.03 | 0.111 | 0.042 | 0.006 | 0.098 | -0.082 | -0.504 (active) | 0.212 | 0.071 | 0.084
RETREG2 (UniProt Q8NC44) | 0.037 | -0.036 | 0.033 | -0.009 | 0.09 | -0.086 | -0.261 | 0.014 | – | 0.112

Target | log2 fold change (vemurafenib) | log2 fold change [1] | log2 fold change (barasertib) | log2 fold change [2] | log2 fold change (volasertib) | log2 fold change [3] | log2 fold change [4] | log2 fold change [5] | log2 fold change (saracatinib) | log2 fold change (sotrastaurin)
RAP1B (UniProt F5GZG1) | 0.025 | -0.069 | 0.043 | -0.013 | -0.015 | – | 0.471 | 0.041 | 0.094 | -0.038
RPTOR (UniProt Q8N122) | -0.028 | 0.022 | 0.052 | -0.024 | -0.046 | 0.038 | 0.018 | -0.039 | 0 | 0.046
RPAP1 (UniProt Q9BWH6) | -0.008 | -0.012 | 0.012 | -0.028 | -0.053 | 0 | -0.031 | 0.008 | 0.02 | 0.01
RANBP2 (UniProt P49792) | -0.031 | 0.015 | 0.043 | -0.022 | -0.048 | 0.026 | -0.019 | -0.031 | 0.018 | 0.015
SAR1A (UniProt Q9NR31) | 0.109 | 0 | 0.07 | 0.03 | -0.05 | 0.021 | -0.009 | -0.108 | 0.025 | 0.084
RECQL5 (UniProt O94762) | -0.028 | -0.045 | 0.02 | 0.069 | -0.187 | -0.01 | 0.131 | -0.222 | 0.018 | 0.003
RAD54L2 (UniProt Q9Y4B4) | 0.159 | 0.081 | -0.032 | -0.201 | -0.072 | – | -0.149 | 0 | 0.078 | -0.061
RAB5IF isoform 5 (UniProt Q9BUV8) | -0.075 | 0.129 | 0.142 | -0.03 | -0.398 | – | 0.928 (active) | -0.362 | 0.009 | –
RBM4 (UniProt Q9BWF3) | -0.013 | -0.042 | 0.023 | -0.053 | -0.032 | 0.045 | 0.344 (active) | -0.044 | -0.013 | -0.015
RXRB isoform 3 (UniProt P28702) | 0.028 | 0.136 | 0.106 | 0.008 | -0.125 | – | -0.008 | -0.089 | -0.048 | -0.051
RBBP7 isoform 2 (UniProt Q16576) | -0.064 | -0.007 | -0.042 | -0.057 | 0.022 | 0.047 | -0.274 (active) | 0.088 | 0.001 | 0.032
RFC4 (UniProt P35249) | 0.047 | 0.02 | 0.02 | -0.012 | -0.042 | 0.003 | -0.086 | 0.028 | 0.044 | 0.003
RHBDD1 (UniProt Q8TEB9) | 0.105 | -0.08 | -0.05 | -0.16 | -0.074 | – | 0.016 | -0.029 | – | –
RASA2 (UniProt Q15283) | 0.069 | 0.025 | -0.02 | -0.055 | -0.018 | 0.02 | -0.028 | -0.013 | 0.068 | -0.017
SAP30 (UniProt O75446) | -0.016 | 0.006 | 0.051 | 0.063 | -0.054 | – | 0.103 | -0.022 | 0.016 | -0.013
